Results reported in PubChem BioAssay (NCATS).
The list shows a part of the results. Results filed as inconclusive are left out. The source made the active and inactive calls. Calls come from the whole dose curve; as a rule, active = well fitted inhibition curve with a large enough effect; inconclusive = small, poorly fitted or top-dose-only effect; inactive = flat fitted curve, though single readings scatter.

Assay: qHTS Assay for Inhibitors of Fructose-1,6-bisphosphate Aldolase from Giardia Lamblia: Coupling assay counterscreen confirmation (AID 2795); note: nearly all actives have a fitted effect of over 55% in size
Conditions: GAPDH coupling enzyme counterscreen, biochemical; series mostly up to 57.5 µM; activity change, negative = inhibition: at the top concentration
Source text: NIH Chemical Genomics Center [NCGC]
NIH Molecular Libraries Probe Production centers Network [MLPCN]
Assay Provider: Osnat Herzberg, University of Maryland
The objective of this project is to obtain compounds that inhibit Giardia lamblia growth. G. lamblia is a human pathogen which afflicts impoverished nations; it is the most common cause of outbreaks of diarrhea in the United States. During the course of our study of potential drug targets in Giardia, we have identified the Class II (Zn2+ functions in electrophilic catalysis) fructose-1,6-bisphosphate aldolase (FBPA) as an excellent candidate for drug targeting. FBPA is a key glycolytic pathway enzyme, essential for G. lamblia survival. The human FBPA belongs to the Class I aldolases, which have a different substrate binding site structure and a radically different catalytic mechanism (employing a lysine-Schiff base intermediate). Therefore, affinity-based or mechanism-based inhibitors of the Giardia FBPA are expected not to interfere with the catalytic function of the human FBPA.
A glyceraldehyde-3-phosphate dehydrogenase/triose phosphate isomerase/NAD/arsenate coupled assay was adapted to the 1536-well HTP format for use in the primary screen. This was done by coupling it to a diaphorase/resazurin/resorufin reaction that can be monitored by fluorescence (excitation, 544 nm; emission, 590 nm). Compounds identified in this screen will be further evaluated by coupling the glycerol-3-phosphate/triose phosphate isomerase/NADH assay to a phenazine methosulfate/tetranitroblue tetrazolium color reaction. False positives due to the dehydrogenases and diaphorase inhibition will be eliminated, and selectivity assay will triage inhibitors of mammalian triose phosphate isomerase and the Class I FBPA. G. lamblia FBPA inhibitors identified by the in vitro analyses will be examined for growth inhibition of Giardia trophozoites, and for cytotoxicity in human cells.
This assay specifically addresses whether activity observed in the primary screen (AID 2451) is related to inhibition of the coupling assay used, as opposed to inhibition of aldolase. Actives in this assay are considered inconclusive for activity against aldolase. Hits from the primary screen was run in this assay to confirm their inactivity against the coupling assay.
Step,Parameter,Value,Description
1,Coupling enzyme reagent,2 uL,glyceraldehyde-3-phosphate
2,Compound,23 nL,3.68 nM-57.5 uM final concentration
3,Time,10 min,RT Incubation
4,Substrate/detection Reagent,2 uL,Substrate + enzyme coupling system + AmpLite Red kit
5,Time,20 min,RT Incubation
6,Detector,525 nm/598 nm (Fluorescence),ViewLux Fluorescence Read (Read 1)
1,Medium-binding black solid-bottom Kalypsys plates. FRD or Kalypsys dispenser.
2,Compound Library (10 mM ,1:5 dilution). Pin-transferred for a [final] range of 3.68 nM-57.5 uM.
4,FRD or Kalypsys dispenser, 2 uL of reaction mixture. Bottle kept at 4C and covered in foil to protect from light.
6,ViewLux Protocol 1194; Excitation filter wheel A (525/20 Pol; BODIPY TMR FP), Emission filter wheel B (598/25 S; BODIPY TMR FP S).
Keywords: Fructose-bisphosphate aldolase, FBPA , Giardia lamblia , Giardia, HTS, Inhibitors
% is set by controls: 0 for no effect and ±100 for the full control effect.

| SMILES | activity change, negative = inhibition |
| --- | --- |
| COc1ccc(N=Nc2c(-c3ccc(OC)cc3)[nH]oc2=O)cc1 | 4.97% (inactive) |
| Cc1cnc(NC(=O)c2ccccn2)s1 | -0.283% (inactive) |
| CNC(=S)N/N=C/c1ccc(N2CCOCC2)s1 | -21.6% (inactive) |
| Cc1nc(N2CCOCC2)sc1C(=O)NN | -22.9% (inactive) |
| CN1CCN(CCCCOc2ccccc2-c2ccccc2)CC1 | -10.8% (inactive) |
| Cc1nc2ccc(NC(=S)N3CCC(C)CC3)cc2nc1C | -26.3% (inactive) |
| COCCN(C(=S)Nc1ccccc1OC)C1CCN(C(C)C)CC1 | 2.95% (inactive) |
| CC(=O)NC1CCN(CC(=O)Nc2nccs2)CC1 | 4.24% (inactive) |
| O=C(NC(=S)Nc1ncccn1)c1ccccc1Br | -4.28% (inactive) |
| Clc1cccc(CN2COc3c(cc(Cl)c4cccnc34)C2)c1 | -14.9% (inactive) |
| CCN1CCc2c(C#N)c(NCc3ccccc3)nc(NCCO)c2C1 | -5.96% (inactive) |
| COc1ccc(OC)c(Nc2nc(-c3ccc(O)c(O)c3)cs2)c1 | -19.6% (inactive) |
| C=CCc1cc(C)ccc1OCCCn1ccnc1 | -10.1% (inactive) |
| Cc1ccc(OCCCCc2c(C)n[nH]c2C)cc1 | -1.86% (inactive) |
| CN1CCCc2cc(C#N)c(=O)[nH]c21 | -17% (inactive) |
| C/C(=N\NC(N)=S)c1cccnc1 | 9.02% (inactive) |
| O=C(Nc1nnc(-c2ccco2)o1)c1ccc(S(=O)(=O)N2CCOCC2)cc1 | 4.14% (inactive) |
| CC1CCCN(S(=O)(=O)c2ccc(C(=O)Nc3nnc(-c4ccncc4)o3)cc2)C1 (stereo not given) | -9.85% (inactive) |
| CN(C)CCOc1ccc(Cl)cc1C(C)(C)C | -9.12% (inactive) |
| Oc1ccc2ccccc2c1N=Nc1nccs1 | -14.6% (inactive) |

| SMILES | activity change, negative = inhibition |
| --- | --- |
| COc1ccccc1CN1CCN(Cc2cc(OC)c(OC)cc2OC)CC1 | 1.99% (inactive) |
| C=CCNC(=S)/N=c1/ccccn1Cc1ccccc1 | 4.2% (inactive) |
| Cc1cccc(-c2nnc(SCC(=O)O)n2Cc2ccccc2)c1 | 3.29% (inactive) |
| O=C(CN1C(=O)COc2ccccc21)Nc1ccc(F)cc1 | -24.3% (inactive) |
| C=C(C)CNC(=S)N/N=C/c1ccccc1OCC(=O)O | 3.6% (inactive) |
| CCS(=O)(=O)c1cc([N+](=O)[O-])c(Sc2ccccc2N)s1 | 5.69% (inactive) |
| O=C(Nc1ccccc1Cl)O/N=C(/c1ccccc1)c1ccccn1 | -0.579% (inactive) |
| CCc1ccc2c(c1)C1(NN=C(c3ccccc3)S1)C(=O)N2 (stereo not given) | 5.94% (inactive) |
| Oc1[nH]c2ccc(Br)cc2c1N=Nc1nn[nH]n1 | 7.05% (inactive) |
| O=C(CSc1cccc[n+]1[O-])c1ccc(-c2ccccc2)cc1 | 7.53% (inactive) |
| O=C(O)Cn1c(Cc2ccccc2)nc2ccccc21 | 3.77% (inactive) |
| Cc1cc(C)nc(N/N=C/c2ccc([N+](=O)[O-])o2)n1 | -22.2% (inactive) |
| O=c1nc(N/N=C/c2ccco2)cn[nH]1 | 5.45% (inactive) |
| Cc1ccc(S(=O)(=O)NNC(=S)NC(C)(C)C)cc1 | 5.83% (inactive) |
| O=C1CCCN1CCCNC(=S)Nc1ccc(F)c(Cl)c1 | 4.58% (inactive) |
| COc1ccc(CN2CCN(Cc3ccc(OC)c(OC)c3OC)CC2)cc1 | -12.8% (inactive) |
| CCN(CC(=O)NC(=O)NCc1ccccc1)Cc1nc2ccccc2c(=O)[nH]1 | 3.55% (inactive) |
| O=[N+]([O-])c1cc([N+](=O)[O-])c2cccnc2c1O | -20.4% (inactive) |
| Cc1ccc(C(=O)Nc2nnc(C3=COCCO3)o2)cc1C | -8.14% (inactive) |
| Cc1cccc(C)c1OCCN1CCOCC1 | -24.1% (inactive) |
